aGal spleen mod = inhibits or activates alpha-galactosidase in human spleen homogenate. P06280. human spleen homogenate, 4MU-alpha-Gal fluorescence, 40 min. Potency, µM (highest dose often 80 µM), actives largely listed as inhibitors. 240,000 compounds, 0.008% hits. AID 2107
Target sequence (P06280 32-429 limits assumed): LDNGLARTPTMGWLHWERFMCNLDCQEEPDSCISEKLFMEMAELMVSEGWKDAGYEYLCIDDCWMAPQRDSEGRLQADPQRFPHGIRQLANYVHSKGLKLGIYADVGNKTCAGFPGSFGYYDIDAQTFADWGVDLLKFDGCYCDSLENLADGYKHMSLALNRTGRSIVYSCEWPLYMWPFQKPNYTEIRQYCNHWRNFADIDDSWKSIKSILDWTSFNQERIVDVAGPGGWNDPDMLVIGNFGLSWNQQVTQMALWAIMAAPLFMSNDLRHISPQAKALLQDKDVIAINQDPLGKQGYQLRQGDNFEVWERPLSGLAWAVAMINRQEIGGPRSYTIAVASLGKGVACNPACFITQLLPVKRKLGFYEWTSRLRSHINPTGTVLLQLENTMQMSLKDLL
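Human spleen homogenate (1 ug) was the enzyme source, with 4-methylumbelliferyl-alpha-D-galactopyranoside (1 mM final) in pH 5.0 citrate buffer with 0.01% Tween-20. Compounds were titrated; after 40 min at 37C, NaOH/glycine stop, 4-MU fluorescence read; AC50 from Hill fits.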
HttQ103 aggreg = inhibitors of mutant huntingtin aggregate formation in PC12 cells; PC12 HttQ103-GFP aggregates, Acumen cytometry, 40 h; Potency, µM (series often up to 46.1 µM), actives largely listed as inhibitors; 220,000 compounds, 1.1% hits; AID 1688; also: nearly all actives have a fitted effect of over 60% in size
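Compounds (qHTS titration) were added to PC12 cells expressing an ecdysone-driven HTT exon 1 Q103–GFP fusion after induction with 100 nM tebufenozide. Aggregate formation was measured as GFP objects in cell lysates.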
HTT cytoprotect = Huntington cell model cytoprotection by ATP luminescence. 230,000 compounds, 0.14% hits. AID 1471. Potency, µM (highest dose often 56.4 µM), actives largely listed as activators. PC12 HTT-Q103 induced, cytoprotection, ATP luminescence, 40 h; also: nearly all actives have a fitted effect of over 45% in size
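ATP quantification (ATPlite) reports survival of PC12 cells in which tebufenozide, 100 nM final, switches on Htt exon 1 with 103 glutamines linked to GFP; compounds are titrated.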
GLA inh pH 4.5 = alpha-galactosidase A (human) inhibition, pH 4.5 | purified enzyme, 4-MU-alpha-Gal fluorescence, pH 4.5 | activity change, negative = inhibition, % at 105 µM | 230,000 tested, under 10 active
Each line names hits and unclear results; the compound was inactive in the other large screens; ! = a repeat was not active. An excerpt weighted towards active compounds, which were near 1.2% of everything screened. Calls follow the shape of the dose curve; as a rule, active = well fitted curve in the direction sought with a large enough effect; inconclusive = small, poorly fitted or top-dose-only effect, or another doubt; inactive = no such curve, though single readings can be large; an effect the other way counts as inactive or inconclusive.

Cc1cc(-c2c(C)[nH]n(-c3ccc(Cl)cc3)c2=O)n[nH]1	HttQ103 aggreg 11µM
CCc1ccccc1N(C)C(=O)CCc1nc(-c2ccc(C)cc2)no1	HttQ103 aggreg 11µM
Cc1cc(C)c(S(=O)(=O)n2ccc3ccccc32)c(C)c1	HttQ103 aggreg 10µM
CN(C)c1nc(=NCc2ccco2)ss1	HttQ103 aggreg 0.89µM
CC1CCN(CC(=O)NCc2ccccc2)CC1	HttQ103 aggreg 2.5µM
COc1ccc2c(c1)C(=O)[C@@H](OC(=O)NCc1ccco1)[C@H](c1ccc(OC)c(Br)c1)O2	none (no result: HttQ103 aggreg)
CCSC[C@H](NC(=O)[C@H](C)N)C(=O)N[C@@H](CC(=O)O)C(=O)N[C@H](C(=O)N[C@@H](C)C(=O)N[C@H](C(=O)N[C@@H](CSCC)C(=O)N[C@H](C(=O)N[C@H](C(=O)N[C@@H](Cc1cnc[nH]1)C(=O)N[C@@H](CCCNC(=N)N)C(=O)N[C@@H](CC(C)C)C(=O)N[C@@H](C)C(=O)NCC(=O)N[C@@H](CC(C)C)C(=O)N[C@@H](CC(C)C)C(=O)N[C@@H](CO)C(=O)N[C@@H](CCCNC(=N)N)C(=O)N[C@@H](CO)C(=O)NCC(=O)NCC(=O)N[C@H](C(=O)N[C@H](C(=O)N[C@@H](CCCCN)C(=O)N[C@@H](CC(N)=O)C(=O)N[C@@H](CC(N)=O)C(=O)N[C@@H](Cc1ccccc1)C(=O)N[C@H](C(=O)N1CCC[C@H]1C(=O)N[C@H](C(=O)N[C@@H](CC(N)=O)C(=O)N[C@H](C(=O)NCC(=O)N[C@@H](CO)C(=O)N[C@@H](CCCCN)C(=O)N[C@@H](C)C(=O)N[C@@H](Cc1ccccc1)C(N)=O)C(C)C)[C@@H](C)O)C(C)C)C(C)C)C(C)C)[C@@H](C)O)C(C)C)[C@@H](C)O)[C@@H](C)O	none (no result: HttQ103 aggreg, HTT cytoprotect, GLA inh pH 4.5)
N#CC(C#N)=C(Nc1ccc(F)cc1)SCc1cccc(Br)c1	HttQ103 aggreg 2.2µM
CCc1ccc(C(=O)COC(=O)c2cc([N+](=O)[O-])ccc2NCCO)cc1	none
COc1cc(SC)ccc1C(=O)NC(C)C	HTT cytoprotect 13µM
O=c1cc(-c2ccccc2O)oc2c1ccc1ccccc12	HTT cytoprotect 0.447µM! (no result: HttQ103 aggreg)
C=C1CC[C@H](O)C/C1=C/C=C1\CCC[C@]2(C)C([C@H](C)CC[C@@H](O)C(C)(C)O)CC[C@@H]12 (some centres not stated)	none (no result: HttQ103 aggreg, GLA inh pH 4.5)
O=C1c2ccsc2SCCN1Cc1ccc(Cl)cc1Cl	none
Cc1ccc(C)c(CSCC(=O)NCc2cccs2)c1	HTT cytoprotect 3.5µM
O=c1cc(-c2ccco2)oc2c1ccc1ccccc12	HttQ103 aggreg inconclusive
COc1cc(/C=C\c2ccc(OC)cc2OC)cc(OC)c1	none (no result: HttQ103 aggreg)
N=C(N)n1cccn1	none (no result: aGal spleen mod, GLA inh pH 4.5)
O=c1cc(C(Cl)(Cl)Cl)oc2c1ccc1ccccc12	HttQ103 aggreg 7.08µM
COc1cccc2c1C(=O)c1c(O)c3c(c(O)c1C2=O)C[C@@](O)(C(C)=O)C[C@@H]3O[C@H]1C[C@H](N)[C@H](O)[C@H](C)O1	HttQ103 aggreg 2.2µM!
CCCCCCn1c(NCC)nc2c1c(=O)n(C)c(=O)n2C	HttQ103 aggreg 4µM
CCOc1ccccc1N1CCN(Cc2cccc(OC)c2O)CC1	none
CN(C)CCNC(=O)/C(=C/c1ccc(-c2ccc(Cl)cc2Cl)o1)NC(=O)c1ccccc1	HttQ103 aggreg 35.5µM (no result: HTT cytoprotect)
CN(c1cccc(Cl)c1)S(=O)(=O)c1cccc(C(=O)Nc2nc3ccccc3[nH]2)c1	HttQ103 aggreg 20µM
O=C(Nc1cccnc1)C12CC3CC(CC(C3)C1)C2	none
O=C(Nc1nc(-c2cccc([N+](=O)[O-])c2)cs1)C(c1ccccc1)c1ccccc1	HttQ103 aggreg 15.8µM
Cc1ccccc1-c1ccc2ncnc(N(C)C)c2c1	none (no result: HttQ103 aggreg, GLA inh pH 4.5)
Cc1nn(Cc2ccc(Cl)cc2Cl)c(C)c1NC(=O)NC12CC3CC(CC(C3)C1)C2	HttQ103 aggreg 25µM
NC1(C(=O)O)CCc2cc(C(=O)O)ccc21 (configuration not stated)	none (no result: HttQ103 aggreg)
Clc1ccc2c(NCc3ccccn3)ncnc2c1	none
COc1cccc([C@@H]2Oc3ccc(OC)cc3C(=O)[C@H]2OC(=O)Nc2ccc(OC(F)F)cc2)c1	none (no result: HttQ103 aggreg)
[O-][n+]1onc2c1CCc1c-2nn(-c2ccccc2Cl)[n+]1[O-]	HttQ103 aggreg 11.2µM
COC(=O)c1cc2nc(-c3ccccc3)cc(C)n2n1	none
CC(C)COCc1ccc(O)c2ncccc12	HttQ103 aggreg 10µM
Cc1[nH]c2ccccc2c1/C=N/NC(=O)C1CC1(c1ccccc1)c1ccccc1 (configuration not stated)	HttQ103 aggreg 13µM
CSCC[C@H](N)C(=O)N[C@@H](CO)C(=O)N[C@@H](CCCN=C(N)N)C(=O)N1CCC[C@H]1C(=O)N[C@@H](C)C(=O)N[C@@H](CS)C(=O)N1CCC[C@H]1C(=O)N[C@@H](CC(N)=O)C(=O)N[C@@H](CC(=O)O)C(=O)N[C@@H](CCCCN)C(=O)N[C@@H](Cc1ccc(O)cc1)C(=O)N[C@@H](CCC(=O)O)C(=O)O	none (no result: HttQ103 aggreg, HTT cytoprotect, GLA inh pH 4.5)
O=[n+]1ccn([O-])c2ccccc21	none (no result: aGal spleen mod, GLA inh pH 4.5)
Cc1cccc(CSC(Nc2ccc(F)cc2)=C(C#N)C#N)c1	HttQ103 aggreg 4.5µM
CCOC(=O)N1CCC(NC(=O)C2CCCN(Cc3nc(-c4cccc(Cl)c4)oc3C)C2)CC1 (configuration not stated)	HttQ103 aggreg 7.94µM
CN(C)CC(O)Cn1c2ccc(Br)cc2c2cc(Br)ccc21 (configuration not stated)	none (no result: HttQ103 aggreg, GLA inh pH 4.5)
Cc1ccc(N=Cc2ccc(O)cc2O)cc1F	HttQ103 aggreg 3.16µM
O=C(COC(=O)C1CC1)c1c[nH]c2ccccc12	HttQ103 aggreg 0.032µM (no result: HTT cytoprotect)
CN1C(=O)C(c2nnc(Nc3cccc4ccccc34)s2)C2CC1(C)Oc1ccccc12 (configuration not stated)	none
Cc1ccc(C(=O)COC(=O)c2ccc3c(c2)C(=O)N(c2cccc4ncccc24)C3=O)cc1	HttQ103 aggreg 20µM
COCOc1cc(OC)ccc1C(=O)/C=C/c1cccc(C(F)(F)F)c1	none (no result: HttQ103 aggreg)
O=C(O)[C@H](Cc1c[nH]c2ccccc12)N1C(=O)C2=CCCC=C2C1=O	none (no result: HttQ103 aggreg, HTT cytoprotect, GLA inh pH 4.5)
CCOC(=O)CSc1nnc(CCCCCN2C(=O)c3cccc4cccc(c34)C2=O)o1	none (no result: HTT cytoprotect)
O=S(=O)(Nc1ccc(-n2cccc2)cc1)c1ccc(Cl)c(Cl)c1	none
CCOC(=O)C1=C(C)NC(C)=C(C(=O)OC)[C@@H]1c1cccc(Cl)c1Cl	none (no result: HttQ103 aggreg)
CCCCNc1nc2c(c(=O)n(C)c(=O)n2C)n1CCC	none
CCOC(=O)c1ccc(NC(=O)N2CCN(c3ccccn3)CC2)cc1	HttQ103 aggreg 0.56µM
C=CCn1c(NC(C)c2cc(Cl)ccc2O)nc2ccccc21 (configuration not stated)	HttQ103 aggreg 11µM
COc1ccc(NS(=O)(=O)c2ccc(N/N=C/c3ccc(N4CCOCC4)cc3)c([N+](=O)[O-])c2)cc1	HttQ103 aggreg 2µM (no result: HTT cytoprotect)
O=C(Nc1nccs1)c1cc2c(s1)CCCCC2	HttQ103 aggreg 12.6µM
N[C@H](CSSC[C@@H](N)C(=O)O)C(=O)O	none (no result: HttQ103 aggreg, HTT cytoprotect, GLA inh pH 4.5)
CN(C)c1ccc(-c2ccc3ncnc(-n4ccnc4)c3c2)cc1	HTT cytoprotect 3.2µM (no result: HttQ103 aggreg, GLA inh pH 4.5)
COc1ccc(C(=O)CSc2nnc(Cn3cnc4ccccc43)o2)cc1	HttQ103 aggreg 10µM
COC(=O)C1=C[C@@H](C(=O)OC)C2C3=C(C(=O)[C@@]2(C)NC(=O)c2ccccc2)[C@H](C)[C@@H]2C(=O)NC(=O)[C@@H]2[C@@H]3C1 (some centres not stated)	none (no result: HttQ103 aggreg, HTT cytoprotect, GLA inh pH 4.5)
CCN(CC)c1ccc2cc(-c3nc4ccccc4n3C)c(=O)oc2c1	HttQ103 aggreg inconclusive
NC1=NS(=O)(=O)NC1c1ccc(F)cc1 (configuration not stated)	HTT cytoprotect 3.5µM
Cc1csc(NC(=O)CSc2nnc(-c3ccncc3)n2C)n1	HttQ103 aggreg 0.0008µM

Source: PubChem BioAssay (National Center for Advancing Translational Sciences (NCATS))
